Data: ChEMBL document CHEMBL3988442, “University of Dundee, Small-Polar-MMV Screening Library” (2021)
For some of these results: Entries with a potency or affinity are not part of this list.

Tests used:
Design in all cases: scale not given: direction of the effect not stated beside the values
[1] = target: Protein translocase subunit SecA (Escherichia coli (strain K12)) (UniProt P10408); experiment: Assay to Identify E. coli SecA ATPase Inhibitors; type: functional; details: 30 µM
[2] = target: T1, Ubiquitin-activating enzyme e1, putative (Leishmania donovani (strain BPK282A1)) (UniProt E9BSI1); experiment: Leishmania donovani Ubiquitin Activating Enzyme (LdE1); type: functional; details: 30 µM
T1 sequence (whole entry): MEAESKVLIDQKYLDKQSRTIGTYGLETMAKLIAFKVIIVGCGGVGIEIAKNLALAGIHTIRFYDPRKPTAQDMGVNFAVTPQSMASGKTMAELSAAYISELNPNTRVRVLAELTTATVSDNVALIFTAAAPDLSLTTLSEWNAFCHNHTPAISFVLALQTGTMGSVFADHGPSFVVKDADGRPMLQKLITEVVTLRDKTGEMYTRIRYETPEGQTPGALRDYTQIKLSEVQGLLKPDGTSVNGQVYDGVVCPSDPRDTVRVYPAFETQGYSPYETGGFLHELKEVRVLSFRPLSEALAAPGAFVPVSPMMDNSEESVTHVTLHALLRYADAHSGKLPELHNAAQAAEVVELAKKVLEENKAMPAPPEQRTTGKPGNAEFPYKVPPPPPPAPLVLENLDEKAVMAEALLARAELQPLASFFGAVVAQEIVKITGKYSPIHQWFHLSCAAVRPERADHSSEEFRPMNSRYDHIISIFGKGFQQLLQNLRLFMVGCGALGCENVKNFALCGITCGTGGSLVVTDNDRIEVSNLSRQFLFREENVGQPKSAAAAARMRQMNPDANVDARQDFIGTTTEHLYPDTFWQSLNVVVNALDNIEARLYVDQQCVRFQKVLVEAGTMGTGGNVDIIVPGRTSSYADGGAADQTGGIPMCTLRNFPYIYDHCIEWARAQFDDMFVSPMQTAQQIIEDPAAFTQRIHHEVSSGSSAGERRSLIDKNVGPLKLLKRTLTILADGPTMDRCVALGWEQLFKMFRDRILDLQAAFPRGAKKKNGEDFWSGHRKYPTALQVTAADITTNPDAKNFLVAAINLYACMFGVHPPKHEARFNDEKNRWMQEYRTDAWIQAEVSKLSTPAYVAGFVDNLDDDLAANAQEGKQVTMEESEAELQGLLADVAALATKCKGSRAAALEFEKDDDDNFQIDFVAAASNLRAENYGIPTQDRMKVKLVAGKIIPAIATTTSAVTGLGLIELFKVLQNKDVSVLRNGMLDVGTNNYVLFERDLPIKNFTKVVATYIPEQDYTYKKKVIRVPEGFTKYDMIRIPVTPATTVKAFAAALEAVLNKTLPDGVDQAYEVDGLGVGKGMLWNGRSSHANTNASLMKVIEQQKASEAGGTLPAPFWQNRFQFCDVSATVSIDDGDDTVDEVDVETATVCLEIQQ

[3] = target: AMP-activated protein kinase, AMPK (Homo sapiens) (UniProt P54646+O43741+P54619+Q9UGJ0+Q9Y478+Q13131+Q9UGI9); experiment: AMP-dependent Kinase enzyme assay. An in vitro enzyme assay that detects ADP turnover that is directly proportional to AMPK activity. This uses naive AMPK that is activated during the assay with MK-8722; type: functional; details: 30 µM
[4] = target: Sialic acid-binding Ig-like lectin 9 (Homo sapiens) (UniProt Q9Y336); experiment: Hs-Siglec9 ALPHAscreen SOP 20170721; details: 10 µM
Trypanosoma cruzi = experiment: Trypanosoma cruzi phosphomannomutase and mannose-1-phosphate guanylyltransferase assay; type: functional; details: 10 µM
[5] = target: T2, Arginase-2, mitochondrial (Homo sapiens) (UniProt P78540); experiment: in vitro enzyme assay to detect the production of urea directly proportional to the activity of Arginase II; type: functional; details: 33.3 µM; also: in the data most compounds retested in dose-response had high values
T2 sequence (whole entry): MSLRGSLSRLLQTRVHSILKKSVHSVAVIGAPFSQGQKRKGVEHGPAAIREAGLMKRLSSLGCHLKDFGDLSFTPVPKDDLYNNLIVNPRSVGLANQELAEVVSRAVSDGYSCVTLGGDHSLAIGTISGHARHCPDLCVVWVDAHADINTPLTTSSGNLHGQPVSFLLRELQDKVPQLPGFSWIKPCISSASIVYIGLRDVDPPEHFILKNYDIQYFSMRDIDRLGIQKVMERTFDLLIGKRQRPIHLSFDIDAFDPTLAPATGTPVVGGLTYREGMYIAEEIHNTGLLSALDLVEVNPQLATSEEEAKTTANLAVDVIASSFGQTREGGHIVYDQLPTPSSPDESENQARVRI

[6] = target: T3, Proteasome subunit beta (Trypanosoma cruzi) (UniProt O96673); experiment: Trypanosoma cruzi proteasome chymotrypsin-like activity (TcProtChymo) assay.; also: in the data most compounds retested in dose-response had high values; type: functional; details: 9.37 µM
T3 sequence (whole entry): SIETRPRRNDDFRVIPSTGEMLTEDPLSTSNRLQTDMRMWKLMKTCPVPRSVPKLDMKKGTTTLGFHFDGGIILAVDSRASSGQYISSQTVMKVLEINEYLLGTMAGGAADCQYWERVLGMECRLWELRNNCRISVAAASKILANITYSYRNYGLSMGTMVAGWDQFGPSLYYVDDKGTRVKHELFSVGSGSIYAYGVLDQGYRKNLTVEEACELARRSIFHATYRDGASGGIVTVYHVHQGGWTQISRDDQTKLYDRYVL

Homo sapiens = organism: Homo sapiens; experiment: To identify inhibition of the IFN signalling (Jak-Stat) pathway via expression of an eGFP reporter gene under the control of an IFN-stimulated response element (ISRE) containing MxA promoter.; type: functional; details: 30 µM
[7] = target: T4, Tyrosyl-tRNA synthetase, putative (Trypanosoma cruzi (strain CL Brener)) (UniProt Q4DSP6); experiment: Trypanosoma cruzi tyrosyl tRNA synthetase (TcYRS) _High Tyrosine SOP; type: functional; details: 30 µM; also: in the data most compounds retested in dose-response had high values
T4 sequence (whole entry): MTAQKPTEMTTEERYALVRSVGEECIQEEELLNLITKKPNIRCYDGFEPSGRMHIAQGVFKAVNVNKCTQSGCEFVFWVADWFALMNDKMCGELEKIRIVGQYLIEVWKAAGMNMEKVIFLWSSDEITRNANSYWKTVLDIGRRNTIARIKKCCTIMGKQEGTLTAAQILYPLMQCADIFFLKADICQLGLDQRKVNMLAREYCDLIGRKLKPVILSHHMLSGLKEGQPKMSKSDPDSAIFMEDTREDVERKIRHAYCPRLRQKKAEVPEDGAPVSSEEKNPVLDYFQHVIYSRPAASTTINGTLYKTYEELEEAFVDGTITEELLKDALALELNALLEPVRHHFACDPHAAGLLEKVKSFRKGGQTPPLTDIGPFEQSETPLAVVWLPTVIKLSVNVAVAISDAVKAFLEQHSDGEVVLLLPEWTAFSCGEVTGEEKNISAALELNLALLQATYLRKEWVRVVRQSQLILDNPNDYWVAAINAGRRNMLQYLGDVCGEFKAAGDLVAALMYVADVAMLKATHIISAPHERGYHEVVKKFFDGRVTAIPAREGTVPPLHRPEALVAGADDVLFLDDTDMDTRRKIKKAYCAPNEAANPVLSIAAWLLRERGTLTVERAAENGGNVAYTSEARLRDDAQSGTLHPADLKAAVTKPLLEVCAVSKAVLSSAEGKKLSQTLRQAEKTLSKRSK

[8] = target: T4, Tyrosyl-tRNA synthetase, putative (Trypanosoma cruzi (strain CL Brener)); experiment: Trypanosoma cruzi tyrosyl tRNA synthetase (TcYRS) SOP; type: functional; details: 30 µM
[9] = target: Chromo domain-containing protein 1 (Saccharomyces cerevisiae (strain ATCC 204508 / S288c) (Baker's yeast)) (UniProt P32657); experiment: ScCHD-1 Enzyme Inhibition Assay; type: functional; details: 30 µM; also: in the data most compounds retested in dose-response had high values
Sequence of Chromo domain-containing protein 1 (Saccharomyces cerevisiae (strain ATCC 204508 / S288c) (Baker's yeast)) (P32657 whole entry, the tested form may be a part): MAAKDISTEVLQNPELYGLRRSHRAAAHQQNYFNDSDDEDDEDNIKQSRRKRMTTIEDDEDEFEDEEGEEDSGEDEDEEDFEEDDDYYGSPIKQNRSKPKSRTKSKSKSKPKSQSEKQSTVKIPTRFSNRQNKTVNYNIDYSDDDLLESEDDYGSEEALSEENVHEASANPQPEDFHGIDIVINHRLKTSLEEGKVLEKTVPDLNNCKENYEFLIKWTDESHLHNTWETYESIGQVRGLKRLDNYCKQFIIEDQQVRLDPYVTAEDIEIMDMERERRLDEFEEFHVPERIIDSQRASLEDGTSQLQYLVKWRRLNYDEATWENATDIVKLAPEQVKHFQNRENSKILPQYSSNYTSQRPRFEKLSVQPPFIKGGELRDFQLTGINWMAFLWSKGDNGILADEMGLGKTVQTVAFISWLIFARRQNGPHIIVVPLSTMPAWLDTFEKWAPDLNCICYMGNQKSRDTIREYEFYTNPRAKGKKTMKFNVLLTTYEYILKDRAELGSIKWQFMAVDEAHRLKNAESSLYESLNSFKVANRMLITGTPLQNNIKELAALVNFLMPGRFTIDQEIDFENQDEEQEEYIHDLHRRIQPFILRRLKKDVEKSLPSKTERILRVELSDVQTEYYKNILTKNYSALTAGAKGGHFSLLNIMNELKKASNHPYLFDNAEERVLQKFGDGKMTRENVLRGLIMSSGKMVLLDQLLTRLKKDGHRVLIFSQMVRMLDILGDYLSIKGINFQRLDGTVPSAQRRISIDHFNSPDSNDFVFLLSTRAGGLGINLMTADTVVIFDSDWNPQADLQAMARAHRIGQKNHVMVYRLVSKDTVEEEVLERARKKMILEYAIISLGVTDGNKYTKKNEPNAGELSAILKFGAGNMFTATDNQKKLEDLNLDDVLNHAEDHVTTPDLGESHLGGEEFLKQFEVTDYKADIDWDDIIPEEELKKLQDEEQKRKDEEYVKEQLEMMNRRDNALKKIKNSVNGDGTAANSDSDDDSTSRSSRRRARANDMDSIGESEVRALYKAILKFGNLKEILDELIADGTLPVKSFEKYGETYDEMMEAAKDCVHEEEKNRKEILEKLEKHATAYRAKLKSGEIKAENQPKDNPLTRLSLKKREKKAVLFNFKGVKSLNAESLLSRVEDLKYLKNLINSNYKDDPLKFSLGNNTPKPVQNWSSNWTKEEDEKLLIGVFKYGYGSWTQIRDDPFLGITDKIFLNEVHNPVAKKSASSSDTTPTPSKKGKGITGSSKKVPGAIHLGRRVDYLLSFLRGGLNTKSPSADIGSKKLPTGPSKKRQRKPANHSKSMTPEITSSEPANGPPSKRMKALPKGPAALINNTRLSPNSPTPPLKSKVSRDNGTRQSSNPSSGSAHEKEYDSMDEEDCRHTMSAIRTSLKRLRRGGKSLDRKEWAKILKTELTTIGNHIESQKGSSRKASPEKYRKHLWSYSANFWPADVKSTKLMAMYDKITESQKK

Sequence of Sialic acid-binding Ig-like lectin 9 (Homo sapiens) (Q9Y336 whole entry): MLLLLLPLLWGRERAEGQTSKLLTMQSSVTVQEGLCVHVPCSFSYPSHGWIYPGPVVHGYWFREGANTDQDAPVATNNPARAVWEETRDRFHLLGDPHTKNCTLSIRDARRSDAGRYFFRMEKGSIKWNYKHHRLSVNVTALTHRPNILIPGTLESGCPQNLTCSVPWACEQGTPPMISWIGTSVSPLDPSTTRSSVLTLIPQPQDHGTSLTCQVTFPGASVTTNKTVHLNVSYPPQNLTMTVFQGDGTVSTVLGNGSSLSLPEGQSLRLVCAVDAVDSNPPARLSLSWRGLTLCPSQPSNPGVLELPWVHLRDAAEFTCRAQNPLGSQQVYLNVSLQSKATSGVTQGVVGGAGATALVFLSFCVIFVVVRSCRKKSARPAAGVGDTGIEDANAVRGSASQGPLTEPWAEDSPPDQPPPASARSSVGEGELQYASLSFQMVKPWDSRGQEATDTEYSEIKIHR
Sequence of Protein translocase subunit SecA (Escherichia coli (strain K12)) (P10408 whole entry): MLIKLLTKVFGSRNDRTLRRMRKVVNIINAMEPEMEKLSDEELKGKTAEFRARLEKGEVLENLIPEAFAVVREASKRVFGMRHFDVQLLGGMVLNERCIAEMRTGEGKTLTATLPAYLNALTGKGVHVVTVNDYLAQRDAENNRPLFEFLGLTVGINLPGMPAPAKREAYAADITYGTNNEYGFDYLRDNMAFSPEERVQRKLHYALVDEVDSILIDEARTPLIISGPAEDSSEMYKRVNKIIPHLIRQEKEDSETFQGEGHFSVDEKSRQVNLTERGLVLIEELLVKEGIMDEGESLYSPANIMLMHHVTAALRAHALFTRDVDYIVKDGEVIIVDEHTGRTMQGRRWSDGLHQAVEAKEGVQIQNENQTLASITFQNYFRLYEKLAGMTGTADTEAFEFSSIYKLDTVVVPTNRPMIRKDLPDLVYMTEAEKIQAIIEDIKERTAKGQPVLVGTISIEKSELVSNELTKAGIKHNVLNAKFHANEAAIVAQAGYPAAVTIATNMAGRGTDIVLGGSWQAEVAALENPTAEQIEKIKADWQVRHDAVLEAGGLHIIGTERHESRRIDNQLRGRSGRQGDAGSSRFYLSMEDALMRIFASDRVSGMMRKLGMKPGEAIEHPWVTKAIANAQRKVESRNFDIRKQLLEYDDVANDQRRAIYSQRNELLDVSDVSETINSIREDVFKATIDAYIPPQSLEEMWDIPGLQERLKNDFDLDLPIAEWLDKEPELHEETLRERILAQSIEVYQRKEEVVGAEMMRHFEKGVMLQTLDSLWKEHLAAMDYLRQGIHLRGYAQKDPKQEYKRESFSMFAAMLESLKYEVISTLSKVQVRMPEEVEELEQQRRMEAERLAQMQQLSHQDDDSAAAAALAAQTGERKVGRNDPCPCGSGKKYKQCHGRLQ

Structure (SMILES) | Percent Effect [1] [%] | Percent Effect [2] [%] | Percent Effect [3] [%] | Percent Effect [4] [%] | Percent Effect (Trypanosoma cruzi) [%] | Percent Effect [5] [%] | Percent Effect [6] [%] | Percent Effect (Homo sapiens) [%] | Percent Effect [7] [%] | Percent Effect [8] [%] | Percent Effect [9] [%]
O=C(CN1CCc2ccccc21)Nc1ccc(OC(F)F)cc1 | -2 | 1.39 | 0.216 | 8.48 | -2.23 | 0.883 | 21.1 | 8.31 | 0 | -7.69 | 88.5
Cc1csc(C2CCCN(C(=O)c3ccc(=O)n(C)n3)C2)n1 (stereo unspecified) | -1.5 | 0 | -1.05 | -7.99 | -4.2 | 2.23 | 1.97 | -5.09 | -1.07 | -1.24 | -2.21
CSCC(C)(O)CNC(=O)c1cc(Br)ccc1Cl (stereo unspecified) | -6.56 | 2.74 | -10.3 | 29.6 | 9.01 | -4.54 | 18.1 | 10.3 | 3.23 | 17.5 | 34.8
O=C(Cn1ccc2ccc(Br)cc21)NCc1ccc(C(=O)O)cc1 | -2.06 | -5.26 | 4.18 | -0.116 | -7.69 | -3.55 | 9.88 | -5.25 | -10.6 | -13 | -4.34
O=C(NCc1ccccc1)N1CCC2(CC(=O)N(c3ccsc3)C2)C1 (stereo unspecified) | -1.66 | 0 | 3.29 | 0.825 | 0.977 | 0.417 | 2.45 | -9.22 | 85.2 | 6.1 | -1.83
COCCNC(=O)[C@@H]1CC[C@@H]2[C@@H](CCN2Cc2cnn(C)c2)O1 | -1.36 | 13.3 | -7.81 | 2.22 | -0.386 | -43.5 | 9.74 | 2.61 | 3.12 | 10 | -7.85
O=C(NCc1cnc2n1CCN(Cc1ccsc1)CC2)C1CCC1 | -5.62 | 8.11 | -0.353 | 4.49 | 0.293 | 3.72 | 5.24 | -5.3 | 7.53 | 13.6 | -4.47
Cc1nn(C)c(Cl)c1C1CCCN1C(=O)c1ccc2nncn2c1 (stereo unspecified) | -3.02 | 0 | 2.19 | -4.7 | -4.25 | 0 | 3.6 | -2.92 | -4.43 | -6.17 | -0.833
COc1ccccc1C(=O)N(C)Cc1ncc(C)c(OC)c1C | -0.917 | -2.6 | 2.31 | 10.5 | -1.86 | 0.21 | 3.8 | 5.2 | -0.952 | -2.35 | -15.8
CC(=O)c1ccc(C(=O)NCCCOC(C)c2ccccc2)s1 (stereo unspecified) | -1.12 | 7.89 | 0.104 | -8.61 | 1.07 | -8.28 | 13.9 | 21.8 | -3.19 | 10.4 | -1.78
COc1ccc(CCNC(=O)C2CCC(Cn3cnnn3)CC2)cc1 (stereo unspecified) | -1.81 | 1.33 | 15.9 | 3.74 | -1.38 | -5.81 | 5.18 | -2.49 | 5.29 | 2.56 | -1.04
